Bioassay records (PubChem BioAssay)
Luc counter = Counterscreen for Luciferase (Kinase-Glo TM) Inhibition; Kinase-Glo luciferase, ATP luminescence, 8 min; Potency, µM (titrated, usually from 38.3 µM), for the others: at the highest dose activity change, negative = inhibition, usual class: inhibitors; actives 0.28% (n = 200,000); also: % is scaled to controls: 0 for no effect and ±100 for the full control effect; nearly all actives have a fitted effect of over 60% in size
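Compound is pinned into ATP-containing buffer (10 uM ATP, imidazole pH 7.2, 7 mM MgCl2). Kinase-Glo luciferase reagent is then added. Light output is recorded following an 8-min room-temperature incubation.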
ELG1 genotoxic = qHTS screen for small molecules that induce genotoxicity in human embryonic kidney (HEK293T) cells expressing luciferase-tagged ELG1; HEK293T ELG1-luciferase reporter, luminescence, 16 h; Potency, µM (top dose mostly 46 µM), inactives show at the top dose activity change, positive = activation, actives largely listed as activators; actives 1.3% (n = 330,000); AID 504466, 2011; also: % of control where 0% means no effect; nearly all actives have a fitted effect of over 60% in size
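ELG1-luciferase HEK293T cells, 2,000/well; compound pinned in; 16 hr, 37 °C, 5% CO2; ONE-Glo, 30 min RT; luminescence on CCD imager.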
Rab9 prom act = qHTS Assay for Rab9 Promoter Activators. Huh7 Rab9 promoter-luciferase reporter, luminescence, 24 h. Potency, µM (series often up to 9.22 µM), for inactives: at the top dose activation, negative = inhibition, usual class: activators. actives 2.8% (n = 320,000); also: % of control where 0% means no effect; nearly all actives have a fitted effect of over 60% in size
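Steps: seed 1500 Huh7 Rab9-luc cells per well, rest 2 h at 37 °C; add compound in DMSO; incubate 24 h; add luciferase reagent, 10 min ambient; read luminescence.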
NPC1 prom act = qHTS Assay for NPC1 Promoter Activators; Huh7 NPC1 promoter luciferase reporter, 24 h; Potency, µM (top dose mostly 9.22 µM), for the others: at the top dose activation, actives largely listed as activators; actives 2.4% (n = 320,000); AID 485313, 2010; also: % of control where 0% means no effect; nearly all actives have a fitted effect of over 60% in size
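Huh7 cells stably carrying NPC1 promoter–luciferase, plated in Opti-MEM with 10% FBS for 2 h, were exposed to compound in DMSO for 24 h at 37 °C; luciferase reagent was added for 10 min and luminescence read.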
FLuc modulator = qHTS profiling assay for firefly luciferase inhibitor/activator using purifed enzyme and Km concentrations of substrates (counterscreen for miR-21 project); Potency, µM (highest dose often 57.5 µM), for the others: at the highest dose activity change, negative = inhibition, usual class: inhibitors; actives 6.9% (n = 360,000); purified FLuc, Km substrates, luminescence inhibition; Luciferin 4-monooxygenase (Photinus pyralis), P08659;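 also: plate controls were vehicle for no effect and reference inhibitor for full effect; nearly all actives have a fitted effect of over 55% in size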
Target sequence (P08659 whole entry, looked up): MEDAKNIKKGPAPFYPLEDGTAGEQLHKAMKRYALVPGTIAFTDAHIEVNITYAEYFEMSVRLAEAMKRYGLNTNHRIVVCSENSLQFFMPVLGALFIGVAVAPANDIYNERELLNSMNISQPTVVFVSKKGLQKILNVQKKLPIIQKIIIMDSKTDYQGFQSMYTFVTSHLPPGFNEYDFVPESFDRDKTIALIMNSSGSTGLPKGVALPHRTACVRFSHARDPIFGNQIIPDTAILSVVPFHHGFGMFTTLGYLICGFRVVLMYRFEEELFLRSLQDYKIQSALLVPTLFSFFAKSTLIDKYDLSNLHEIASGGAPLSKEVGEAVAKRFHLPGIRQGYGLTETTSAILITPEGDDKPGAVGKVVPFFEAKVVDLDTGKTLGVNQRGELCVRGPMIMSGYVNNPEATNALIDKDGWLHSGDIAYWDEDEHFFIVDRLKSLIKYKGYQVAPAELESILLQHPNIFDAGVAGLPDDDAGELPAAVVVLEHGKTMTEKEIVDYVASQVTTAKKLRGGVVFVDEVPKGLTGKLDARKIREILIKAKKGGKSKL
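Purified P. pyralis luciferase (10nM final) with 10uM D-luciferin and 10uM ATP (Km levels) in 50mM Tris acetate pH 7.5, 10mM Mg acetate, 0.01% Tween-20, 0.05% BSA; qHTS 6-point titration, ~60 µM downward; luminescence read.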
SMN2 splice enh = qHTS Assay for Enhancers of SMN2 Splice Variant Expression; HEK293 SMN2-luciferase splicing reporter, luminescence, 30-36 h; Potency, µM (doses to about 46.1 µM), for inactives: at the highest dose activity change, positive = activation, most hits filed as activators; actives 2.8% (n = 210,000); AID 1458, 2008; also: % of control where 0% means no effect; nearly all actives have a fitted effect of over 55% in size
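qHTS luciferase splicing reporter: luminescence rises when SMN2 exon 7 is included in transfected HEK293 cells. Compound exposure lasted 30-36 h at 37C, with 4.5 mM final sodium butyrate as control, followed by a ONE-Glo read.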
Starred values were filed as active, the others as inactive; ? = inconclusive; . = no result given; [ ] = remark or other dose. Hits are enriched below; roughly 7.5% of the tested compounds scored in any of these assays. Calls follow the shape of the dose curve; as a rule, active = well fitted curve in the direction sought with a large enough effect; inconclusive = small, poorly fitted or top-dose-only effect, or another doubt; inactive = no such curve, though single readings can be large; an effect the other way counts as inactive or inconclusive. Potency is read from the fitted curve at half-maximal effect.

SMILES | Luc counter | ELG1 genotoxic | Rab9 prom act | NPC1 prom act | FLuc modulator | SMN2 splice enh
COc1ccc(-c2cc(-c3nnc(-c4ccncc4)o3)c3ccccc3n2)cc1 | -5.8% | -0.3% | -3.5% | -3.5% | 2.69µM* | -6.4%[1.84 µM]
Cc1c(-c2ccccc2)nnn1-c1ccc(F)cc1F | . | ? | ? | ? | 21.3µM* | .
Clc1ccccc1-c1nnc(-c2cccs2)o1 | -24.7% | ? | 1.26µM* | 2.24µM* | 9.53µM* | 11.2µM*
Cc1cc(=O)[nH]c(SCCOc2ccc3c(c2)CCC3)n1 | -0.7% | . | . | . | 7.57µM* | 12.6µM*
O=C(Cn1c(SCCOc2ccc(Cl)cc2)nc2ccccc21)N1CCCCC1 | . | . | . | . | -1.7% | .
O=C(NCc1ccccc1)c1cnc(Cl)c(Cl)c1 | . | 4.1% | 12.2% | -2.4% | -1.1% | .
Cc1cccc(-n2c(=S)[nH]c3sc4c(c3c2=O)CCc2ccccc2-4)c1 | 5.1% | -11.5% | 3.6% | -0.3% | 7.57µM* | -8.4%
Cc1ccccc1/C=N/Nc1ncnc2nc[nH]c12 | . | ? | ? | ? | 15.1µM* | .
COc1ccccc1-c1nnc(C2CCN(C(=O)c3cccc(C)c3)CC2)o1 | . | . | . | . | -0.5% | 6.9%
Cc1cccc(NC(=S)N2N=CCC2c2ccccc2)c1 (stereo unspecified) | -3.5% | ? | 20.2% | ? | 21.3µM* | 5.4%
CC1CC(C)(C)Nc2ccc(N=O)cc21 (stereo unspecified) | -4.1% | 12.3% | 17.8% | -8.0% | -11.2% | -102.2%
O=c1oc(CCO)cc2ccc(C#Cc3ccsc3)cc12 | . | ? | 3.98µM* | ? | ? | .
O=C(Nc1nc2c(F)cccc2s1)c1ccc(S(=O)(=O)N2CCOCC2)cc1 | . | . | . | . | 0.5% | .
O=C(NCCc1ccc(Cl)cc1)c1cccc(NC2=NC3CS(=O)(=O)CC3S2)c1 (stereo unspecified) | . | -0.1% | 0.5% | -1.7% | 16.9µM* | .
CCCCN=C1NN=C(c2ccc(C)c(C)c2)CS1 | 1.4% | 13.2% | 1.58µM* | 2.82µM* | 23.9µM* | 14.1µM*
NNC(=O)c1cccc(COc2ccccc2Br)c1 | -3.6% | ? | 0.891µM* | 0.355µM* | 7.57µM* | 12.6µM*
Cc1csc(NC(=O)/C=C/c2ccc(C)o2)n1 | 0.2% | 18.3% | 27.3% | 15.1% | 10.7µM* | 20µM*
COc1cc2c(C(=O)N(C)c3cccc(C(F)(F)F)c3)cn(CC(C)C)c(=O)c2cc1OC | . | . | . | . | 2.9% | -8.7%
CC(=O)Nc1csc2ccccc12 | -2.0% | -2.5% | 0.1% | 0.9% | 1.0% | 17.7%
Cc1ccc2nc(-c3ccc(NC(=O)Cc4cccs4)cc3)[nH]c2c1 | -2.4% | ? | 1µM* | 2µM* | 1.35µM* | 2.51µM*
Nc1nnc(-c2ccccc2F)s1 | -4.4% | 14.6% | 15.5% | 8.6% | ? | .
Cc1ccc(/C=C/C(=O)NC2CCCCCCC2)o1 | -0.2% | ? | ? | 27.6% | 23.9µM* | ?
O=C(Cn1ncc(N2CCOCC2)c(Br)c1=O)c1ccc(Cl)cc1 | 3.3% | 9.9% | -1.4% | 15.8% | -19.5% | 8.5%
CN(C)S(=O)(=O)c1ccc(Cl)c(C(=O)OCC(=O)c2ccco2)c1 | . | -3.3% | . | . | . | .
O=C(c1cc(COc2ccc(F)cc2F)on1)N1CCN(C(=O)c2ccco2)CC1 | . | -8.2% | -3.3% | 0.5% | -11.7% | .
SMILES | Luc counter | ELG1 genotoxic | Rab9 prom act | NPC1 prom act | FLuc modulator | SMN2 splice enh
O=C(NC(=S)Nc1ccc(CN2CCCCC2)cc1)c1ccco1 | 0.4% | 3.4% | -1.2% | 5.0% | -15.9% | -4.1%
Clc1ccccc1-c1nnc(-c2cccnc2)o1 | . | 23.1µM* | ? | 3.98µM* | 15.1µM* | .
COc1cccc(CNC(=O)c2ccc(-c3nc(COc4ccccc4)c(C)o3)cc2)c1 | . | . | . | . | -8.2% | .
CCOC(=O)c1ccc(CN(Cc2ccc(F)cc2)S(=O)(=O)c2cc(C(=O)Nc3cccc(C(F)(F)F)c3)ccc2F)cc1 | . | . | . | . | -3.6% | .
CCN1CCN(S(=O)(=O)c2ccc(Cl)c(C(=O)NC3CC3)c2)CC1 | . | 1.7% | -5.4% | -0.4% | 4.0% | .
CC(=O)c1ccc(NC(=O)Nc2ccc([N+](=O)[O-])cc2)cc1 | -0.8% | ? | 27.0% | ? | -16.3% | 12.6µM*
O=C(O)c1ccc(N=NN2CCCCCC2)cc1 | -2.3% | 7.2% | 0.316µM* | ? | 10.7µM* | 4.47µM*
